Compound activity (PubChem)
An excerpt weighted towards active compounds, which were near 1.5% of everything screened.
HGIII-sPLA2 inh – Blocks human group III sPLA2 activity; Q9NZ20; 370,000 compounds, 0.56% hits; AID 743126; inhibition, % at 12.2 µM; QFRET BODIPY PC-A2 liposome hydrolysis, fluorescence;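 active = inhibition above mean plus 3 SD of compounds lying within the high and low control bounds, cut at about 19% in these data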;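 note: 0% = median of test compound wells and 100% = no enzyme DMSO wells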
Target sequence (Q9NZ20 whole entry, looked up): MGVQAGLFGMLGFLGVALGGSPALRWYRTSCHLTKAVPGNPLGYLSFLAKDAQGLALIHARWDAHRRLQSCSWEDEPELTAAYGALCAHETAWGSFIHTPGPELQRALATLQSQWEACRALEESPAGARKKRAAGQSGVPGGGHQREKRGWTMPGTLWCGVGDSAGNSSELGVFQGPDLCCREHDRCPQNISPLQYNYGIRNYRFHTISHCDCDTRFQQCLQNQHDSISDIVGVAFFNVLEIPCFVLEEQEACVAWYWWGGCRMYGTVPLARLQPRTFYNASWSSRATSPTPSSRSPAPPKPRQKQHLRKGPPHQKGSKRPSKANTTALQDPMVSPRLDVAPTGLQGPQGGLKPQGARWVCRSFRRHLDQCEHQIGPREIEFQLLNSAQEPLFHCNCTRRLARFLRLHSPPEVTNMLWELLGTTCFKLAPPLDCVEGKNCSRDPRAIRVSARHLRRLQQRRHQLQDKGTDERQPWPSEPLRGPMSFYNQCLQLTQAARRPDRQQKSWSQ
ARNT TACC3 PPI – ARNT/TACC3 interaction disruption; inhibition, % at 9.99 µM; AlphaScreen His-ARNT PAS-B/GST-TACC3 binding, luminescence; TACC3 fragment carries E629A point mutation; Q9Y6A5; AID 623870; 390,000 compounds, 0.66% hits;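 active = mean inhibition of replicates at least 50% and at least half of replicates each reaching 50%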;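 note: 0% = complete ARNT plus TACC3 wells and 100% = ARNT alone without TACC3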
AI-2 QS modul – modulators of Vibrio harveyi AI-2 quorum sensing system. activity change, % at 7.5 µM. 300,000 compounds, 0.4% hits. AID 2094. Vibrio harveyi JMH597 AI-2 luminescence/OD600 ratio, 9 h; hits give low values; strain lacks LuxN and CqsS sensors; 0 = neutral-control median; in the data active = activity change below about -75%, passing the limit was not always enough;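 note: luminescence divided by OD600 gain over 9 h not by final OD600 alone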
Rin1 Abl inh – human Rin1-Abl interaction inhibition; TR-FRET Rin1/Abl binding, biochemical; inhibition, % at 7.35 µM; 360,000 compounds, 0.4% hits; AID 588664; in the data active = inhibition above about 5%, passing the limit was not always enough
sPLA2 confirm – human GIII-sPLA2 inhibition, confirmation. shares compounds with HGIII-sPLA2 inh. recombinant hGIII-sPLA2, BODIPY PC-A2 QFRET fluorescence. inhibition, % at 12.2 µM. 2,000 compounds, 34% hits;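 active = mean inhibition across triplicates above the hit cutoff set in the earlier primary screen, cut at about 19% in these data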;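 note: 0% = enzyme with DMSO and 100% = DMSO wells lacking enzyme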
535nm interf – 535nm fluorescence interference, HGIII-sPLA2 counter-screen; 2,000 compounds, 8.5% hits; inhibition, % at 12.2 µM; shares compounds with HGIII-sPLA2 inh; BODIPY FL product fluorescence interference, QFRET;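 active = average inhibition above the solvent-only control mean plus 3 SD, cut at about 6% in these data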;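 note: 0% = DMSO with substrate plus product and 100% = DMSO with substrate alone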
535nm interf DR – interferes with 535nm fluorescence in dose response counter-screen. shares compounds with HGIII-sPLA2 inh. BODIPY FL product fluorescence interference, cell-free. IC50, µM. 240 tested, under 10 active;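 active = IC50 at or below 10 µM; inactive = IC50 above 10 µM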
* marks the source's active call; other numbers are inactive results; . = no result shown; ! = a repeat was not active.

SMILES	HGIII-sPLA2 inh	ARNT TACC3 PPI	AI-2 QS modul	Rin1 Abl inh	sPLA2 confirm	535nm interf	others
CC(NC(=S)NC1CCCCC1)C(c1cccs1)N1CCOCC1 (stereo not drawn)	24*	-1	10	-1	19	-3
Cc1ccc(NC(=S)NNC(=O)c2cnccn2)cc1	30*	.	.	.	27*	0
Cc1cccc(NC(=S)NNC(=O)c2ccco2)c1	17	7	-10	3	.	.
Nc1ccc(N=Nc2ccccc2O)c(N)c1	21*	.	20	-4	56*	21*
CC[n+]1ccc(/C=C/c2ccc(N(C)C)cc2)c2ccccc21	24*	38	.	-43	46*	-11	535nm interf DR=>122
C[C@H]1CN([C@@H](C)CO)C(=O)c2cc(C#Cc3ccccc3F)cnc2O[C@H]1CN(C)C(=O)Cc1ccccc1	.	3	.	.	.	.
Oc1ccccc1/C=N/NC(=S)NCCc1ccccc1	20*	5	26	-2	21*	7.3*
C[C@H](NC(=O)C[C@@H]1C=C[C@H](NC(=O)C2CC2)[C@H](CO)O1)c1ccccc1	.	6	.	.	.	.
CNC[C@@H]1OCCCC[C@@H](C)Oc2ccc(NC(=O)NC(C)C)cc2C(=O)N([C@@H](C)CO)C[C@H]1C	.	-5	.	.	.	.
O=C(CSc1nc2ccccc2[nH]1)N1CCN(c2ccccc2)CC1	-9	-3	12	-3	.	.
C[C@H]1CCCCO[C@@H](CN(C)Cc2ccccc2)[C@@H](C)CN([C@@H](C)CO)C(=O)c2cc(NS(=O)(=O)c3cccs3)ccc2O1	.	6	.	.	.	.
CO[C@H]1CN(C)C(=O)c2ccc(NC(=O)C3CCC3)cc2OC[C@@H](C)N(Cc2cccnc2)C[C@H]1C	.	-16	.	.	.	.
S=c1[nH]nc(COc2ccccc2)n1Cc1ccccc1	27*	-10	5	-1	19	5
COc1ccc(N2C(=O)CC(c3ccc(OC(C)C)cc3)C2=O)cc1 (stereo not drawn)	-7	1	26	-1	.	.
O=C(CCl)NNC(=O)c1c(O)c2ccccc2[nH]c1=O	23*	-1	7	2	4	-4
C[N+](C)(C)CCCCCC(=O)/C=N/O	22*	-4	19	-3	4	-5
CCCCCCCCCc1conc1C(=O)/C=C/c1ccco1	24*	.	.	.	-2	-7
CN1CCN(CC(=O)Nc2ccccc2C(F)(F)F)CC1	22*	-2	3	3	7	-5
COc1cccc2cc(C(=O)NCCc3ccccc3)oc12	-3	-3	-6	-4	.	.
Cc1c(Cl)c(C(=O)NNC(=S)Nc2ccc(F)cc2)nn1C	34*	18	-16	0	41*	5	535nm interf DR=>122
OCCNC(=S)NCCc1ccccc1	20*	-2	11	-2	4	-1
C[C@H]1CN([C@@H](C)CO)C(=O)c2cccc(NS(=O)(=O)c3cn(C)cn3)c2O[C@H]1CN(C)Cc1ccc(-c2ccccc2)cc1	.	-7	.	.	.	.
CCCn1c(=S)[nH]c2cc(C(=O)N3CCN(C4CCCCC4)CC3)ccc2c1=O	20*	-1	7	0	13	-13
O=C(CNS(=O)(=O)c1ccccc1)OCC(=O)c1ccc([N+](=O)[O-])cc1	25*	-1	15	-2	6	-2
O=C1c2cccc(NCCCNCCO)c2C(=O)c2cccc(NCCCNCCO)c21	27*	49*	.	-34	25*	-30
CCCNC(=S)Nc1ccc(CC(=O)OC)cc1	24*	.	14	-2	8	-5
CCCNC(=O)C[C@H]1CC[C@@H]2[C@H](COc3ccc(NC(=O)CC)cc3C(=O)N2C)O1	.	-2	.	.	.	.
Cc1[nH]n(-c2ccccc2)c(=O)c1N=Nc1ccc2c(c1)OCCO2	5	8	5	1	.	.
Cc1cccc2c(N=Nc3ccccc3)c(O)[nH]c12	1	.	4	-4	.	.
COCCNCCCOc1ccc(C(C)(C)c2ccccc2)cc1	22*	.	19	2	-11	-27
